Data on seven sequences can be found in the supplement of paper PMC6555819.

What all share (experiment): PBM binding z-score (relative to random genomic background probes); higher = stronger binding; sequences stand for … in GC…GCGATTGACAGCGTAGAATGAAGG
Test [1] relates to RARb homodimer (NR concentration 270 nM). In outline:
(§1)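 For binding z-scores, the reference was random background probes on custom Agilent 4×180K protein-binding microarrays. These arrays were incubated 1 h with ligand-free nuclear receptor dimers in PBS pH 7.4, 2% milk, 0.02% Triton X-100, 1 mM DTT, 0.2 mg/mL BSA and 0.4 mg/ml salmon testes DNA. Fluorescence was scanned after antibody detection of each partner (one per run) and regression-normalized.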

For test [2], the system named is RARg:RXRa (NR concentration 270 nM, RXRa partner concentration 90 nM). In a few lines:
as §1

Test [3] relates to RARg homodimer (NR concentration 270 nM). In a few lines: as §1
The test system of test [4] is RXRa DBDmut IVT, anti-RXR (DBD mutation: RXRa K156A/R161A, NR concentration 90 nM). In outline: as §1
Test [5] relates to RXRa homodimer (NR concentration 180 nM). In a few lines:
as §1

In test [6] the test system is THRa:RXRa (NR concentration 90 nM, RXRa partner concentration 90 nM). In a few lines:
as §1

Test [7] relates to THRa homodimer (NR concentration 90 nM). In outline:
as §1

For test [8], the system named is VDR homodimer (NR concentration 270 nM). In outline:
as §1

For the sequence CCAGACAGGTGCAAGGTAACTCAGTCTGGTACGC, the PBM binding z-score in test [1] is -0.106; in test [2], -0.306; in test [3], -0.108; in test [4], 0.584; in test [5], 0.00435; in test [6] it was 0.379. Also, the PBM binding z-score in test [7] was found to be 0.244; in test [8], 0.489.
As for CCGACTGGGGCAAGGTTACGATAACGCACAGCCA, the PBM binding z-score was 1.22 in test [1]; 1.18 in test [2]; 1.56 in test [3]; -0.192 in test [4]; 1.47 in test [5]; 1.28 in test [6]. In addition, the PBM binding z-score in test [7] is 0.056; in test [8] it was -0.241.
Consider CTTTACGGGTCACTCCAGGTTATAGCATCGGAGT, for which the PBM binding z-score in test [1] is 3.36; in test [2], 4.62; in test [3] it was 4.65; in test [4], 2.29; in test [5] it was 4.54; in test [6] it was 5.08. Also, the PBM binding z-score in test [7] worked out at 0.775; in test [8], 1.88.
For CCGAGTAGGTTATGGGCCATTCAGGCAACGGTGA, the PBM binding z-score is 0.655 in test [1]; 0.305 in test [2]; 0.328 in test [3]; -0.165 in test [4]; 0.5 in test [5]; 0.298 in test [6]. Moreover, the figures for the PBM binding z-score in test [7] and in test [8] were 0.0929 and -0.0394, respectively.
As to AATCCAGGGTCACTAGGCCAGAGTAGGTACGAAT, the PBM binding z-score is 3.4 in test [1]; 5.39 in test [2]; 4.98 in test [3]; 2.49 in test [4]; 5.55 in test [5]; 3.54 in test [6]. Also, the PBM binding z-score in test [7] was determined as 1.29; in test [8], 2.57.
For CTCGAAAAGTCGGTTGAGGTGAGTATACGGATAA, the PBM binding z-score in test [1] is 0.0667; in test [2] it was 0.446; in test [3], 0.172; in test [4], -0.0991; in test [5] it was 0.212; in test [6], 3.57. In addition, the values for the PBM binding z-score in test [7] and in test [8] were 1.15 and -0.144, respectively.
Regarding GCTAGTTGGTCAGGAAAAGGTCACACACCGGTCG, the PBM binding z-score turned out to be 5.07 in test [1]; 5.34 in test [2]; 4.46 in test [3]; 0.286 in test [4]; 4.98 in test [5]; 3.52 in test [6]. The figures for the PBM binding z-score in test [7] and in test [8] were 1.64 and 1.68, respectively.
